High-throughput results deposited in PubChem by The Scripps Research Institute Molecular Screening Center.
Only some compounds are listed: those with a hit (about 1.9% of all), similar ones and a draw of the others.
PLC-gamma1 inh = blocks human PLC-gamma1 enzyme activity; P19174; purified PLC-gamma1, fluorogenic substrate, fluorescence; inhibition, % at 12.2 µM; hit rate 0.84% among 370,000; AID 720700; in the data active = inhibition above about 9.5%
bovine MsrA act = activators of bovine methionine sulfoxide reductase A; hit rate 0.3% among 360,000; activation, % at 10.6 µM; purified bovine MsrA, absorbance read-out; in the data active = activation above about 7.5%
MsrA inhibitor = inhibitors of bovine MsrA; purified bovine MsrA, absorbance read-out; inhibition, % at 15.5 µM; hit rate 0.75% among 360,000; AID 651718; in the data active = inhibition above about 4.5%
PLCb3 inh = inhibitors of human phospholipase C beta3; Q01970; hit rate 0.18% among 370,000; Purified PLC-beta3, fluorogenic substrate, fluorescence; inhibition, % at 12.2 µM
Target sequence (Q01970 whole entry, looked up): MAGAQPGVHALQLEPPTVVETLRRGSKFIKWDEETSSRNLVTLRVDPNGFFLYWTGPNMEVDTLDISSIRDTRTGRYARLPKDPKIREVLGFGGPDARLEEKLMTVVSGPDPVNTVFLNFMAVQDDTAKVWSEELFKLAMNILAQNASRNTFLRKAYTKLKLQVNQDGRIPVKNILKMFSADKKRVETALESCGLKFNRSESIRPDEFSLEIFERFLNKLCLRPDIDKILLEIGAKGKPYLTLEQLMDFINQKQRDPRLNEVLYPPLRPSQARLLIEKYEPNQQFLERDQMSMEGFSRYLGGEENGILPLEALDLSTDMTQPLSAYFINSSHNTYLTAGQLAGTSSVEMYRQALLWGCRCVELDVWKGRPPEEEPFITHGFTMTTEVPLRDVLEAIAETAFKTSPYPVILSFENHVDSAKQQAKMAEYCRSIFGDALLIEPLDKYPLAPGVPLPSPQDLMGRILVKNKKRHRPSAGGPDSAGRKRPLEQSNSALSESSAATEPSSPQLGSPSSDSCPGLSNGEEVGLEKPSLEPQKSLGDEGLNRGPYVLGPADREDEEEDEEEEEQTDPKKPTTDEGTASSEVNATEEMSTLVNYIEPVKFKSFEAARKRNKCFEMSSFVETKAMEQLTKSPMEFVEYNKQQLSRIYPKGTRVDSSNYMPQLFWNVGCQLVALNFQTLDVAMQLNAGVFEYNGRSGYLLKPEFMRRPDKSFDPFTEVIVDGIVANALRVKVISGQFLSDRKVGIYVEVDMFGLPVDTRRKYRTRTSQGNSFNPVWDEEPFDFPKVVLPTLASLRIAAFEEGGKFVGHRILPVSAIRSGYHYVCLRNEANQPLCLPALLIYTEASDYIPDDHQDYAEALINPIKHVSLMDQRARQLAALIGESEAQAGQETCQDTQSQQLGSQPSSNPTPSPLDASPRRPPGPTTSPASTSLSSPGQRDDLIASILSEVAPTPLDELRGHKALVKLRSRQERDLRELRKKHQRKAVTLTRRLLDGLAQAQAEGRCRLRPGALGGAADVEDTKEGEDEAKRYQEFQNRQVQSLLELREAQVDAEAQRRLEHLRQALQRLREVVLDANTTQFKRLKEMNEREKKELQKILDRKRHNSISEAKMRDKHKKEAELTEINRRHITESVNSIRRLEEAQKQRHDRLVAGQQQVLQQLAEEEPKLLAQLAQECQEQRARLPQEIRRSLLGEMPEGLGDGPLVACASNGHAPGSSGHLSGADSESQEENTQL
PLCg1 ctr = inhibits human PLC-gamma1 in PLC-beta3 counter-screen; shares compounds with PLC-gamma1 inh; purified PLC-gamma1, fluorogenic substrate, fluorescence; hit rate 3.1% among 3,300; inhibition, % at 12.3 µM; in the data active = inhibition above about 9.5%
PLCbeta3 conf = confirmation of human PLC-beta3 inhibitors. shares compounds with PLC-gamma1 inh. purified PLC-beta3, fluorogenic substrate fluorescence. inhibition, % at 12.3 µM. hit rate 1% among 3,300
Of the large screens only hits and unclear results are named; the others gave an inactive call (follow-up assays come after a bar, where shown). Cut-off read from the data, not from the text of the source, unless noted: active = inhibition above about 11%; inactive = the rest.

CC(C)c1ccccc1NS(=O)(=O)N(C)C	none
Cc1ccc(S(=O)(=O)N2CCCC(C(=O)NCc3ccco3)C2)cc1 (stereo unspecified)	none (no result: bovine MsrA act, MsrA inhibitor)
C=CCN1C(=O)[C@H](CC(=O)NCCCOCCCC)[C@@]2(C(=O)OCC)CCCC=C12	none (no result: bovine MsrA act, MsrA inhibitor)
Cn1c(SCC(=O)c2c(N)n(C)c(=O)n(C)c2=O)nnc1-c1ccccc1	PLC-gamma1 inh 15 | PLCg1 ctr inactive | PLCbeta3 conf inactive
CCOC(=O)C1CCN(C(=O)c2ccc3c(c2)OCCO3)CC1	PLC-gamma1 inh 12 | PLCg1 ctr inactive | PLCbeta3 conf inactive
CCN1CCN(c2nc(N)c([N+](=O)[O-])c(Nc3ccc(C)c(C)c3)n2)CC1	none
Cc1cc(C)c2c(c1)/C(=N/NS(=O)(=O)c1ccccc1)CCC2	PLCb3 inh 11 | PLCg1 ctr inactive | PLCbeta3 conf inactive
Cn1cccc1[C@]1(O)C(=O)Nc2ccc(F)cc21	none (no result: bovine MsrA act, MsrA inhibitor)
C[C@H]1C2CC(OC(=O)NCc3ccccc3)C(C2)[C@H]2CCCCN21 (stereo partly specified)	none (no result: bovine MsrA act, MsrA inhibitor)
COc1cccc(CNC(=O)[C@H]2CCCN2C(=O)C2CCCN2C(=O)c2ccc(OC)c(F)c2)c1 (stereo partly specified)	none (no result: bovine MsrA act)
O=C(NCCc1c[nH]c2ccccc12)OCc1cn(-c2cccc(Cl)c2)nn1	none (no result: bovine MsrA act, MsrA inhibitor)
O=C(CN(CCc1ccccc1)S(=O)(=O)c1ccc(Cl)s1)N1CCOCC1	none (no result: bovine MsrA act, MsrA inhibitor)
O=C(Nc1ccccc1Oc1ccccc1)NC1CCCCN(Cc2cccc(Cl)c2)C1=O (stereo unspecified)	none (no result: bovine MsrA act, MsrA inhibitor)
COc1cccc(C(=O)N[C@H](C(=O)N2CCC[C@H]2C(=O)NCCc2ccccc2Cl)C2CCCCC2)c1	none (no result: bovine MsrA act)
CN(C(=O)COC(=O)c1ccc2ccccc2n1)C1CCCCC1	PLC-gamma1 inh 10 | PLCg1 ctr inactive | PLCbeta3 conf inactive
COC(=O)Cn1cnc2sc(C)c(S(=O)(=O)N3CCN(c4ccccc4OC)CC3)c2c1=O	PLC-gamma1 inh 10 | PLCg1 ctr inactive | PLCbeta3 conf inactive
Cc1ccc(NC(=O)Cn2sc3nc(C)cc(C)c3c2=O)c(Cl)c1	PLC-gamma1 inh 13 | PLCg1 ctr inactive | PLCbeta3 conf inactive
CC(=O)N1CCN(CCN2C(C)=CC(=C(C#N)C#N)C=C2C)CC1	none
CCc1cccc2c1NC1(CCCC1)CC2C (stereo unspecified)	PLC-gamma1 inh 10 | PLCg1 ctr inactive | PLCbeta3 conf inactive
Nn1c(Cc2ccccc2F)nnc1SCn1nnc2ccccc2c1=O	PLC-gamma1 inh 11 | PLCg1 ctr inactive | PLCbeta3 conf inactive
COC(=O)C1=C(C)N(Cc2ccccc2C(F)(F)F)C(=NCc2ccccc2)NC1CCc1ccccc1 (stereo unspecified)	none (no result: bovine MsrA act)
CCCn1cnnc1CNC(=O)[C@@H](Cc1ccccc1)NC(=O)[C@H]1O[C@@H](n2ccc(=O)[nH]c2=O)[C@H](O)[C@@H]1O	none (no result: bovine MsrA act)
Cc1cccc(N=Nc2c(N)n[nH]c2-c2ccc(Cl)cc2)c1	PLC-gamma1 inh 11 | PLCg1 ctr inactive | PLCbeta3 conf inactive
O=C(Cc1ccc(-n2cccc2)cc1)N1CCc2ccccc21	PLC-gamma1 inh 9.9 | PLCg1 ctr inactive | PLCbeta3 conf inactive
O=C(Cc1ccc([N+](=O)[O-])cc1)Oc1ccccc1	PLC-gamma1 inh 9.7 | PLCg1 ctr inactive | PLCbeta3 conf inactive
CC1CCCN(c2nc(NCc3ccco3)nc(N)c2[N+](=O)[O-])C1 (stereo unspecified)	PLC-gamma1 inh 16 | PLCg1 ctr inactive | PLCbeta3 conf inactive
O=c1c(Cl)c(Cl)cnn1Cc1ccccc1Cl	none (no result: bovine MsrA act)
COC(=O)C1CCCN1C(=O)COc1ccc(Br)cc1Cl (stereo unspecified)	PLC-gamma1 inh 14 | PLCg1 ctr inactive | PLCbeta3 conf inactive
COc1ccc(CNC(=O)CCC(=O)Nc2nnc(CC(C)C)s2)cc1	PLC-gamma1 inh 12 | PLCg1 ctr inactive | PLCbeta3 conf inactive
Nc1[nH]c(C(=O)c2ccc(Br)cc2)c(-c2ccc(Cl)cc2[N+](=O)[O-])c1C(=O)NCCc1c[nH]c2ccccc12	none (no result: bovine MsrA act)
COc1ccc(C(=O)NCC(=O)OC2CCCCC2=O)cc1 (stereo unspecified)	PLCb3 inh 14 | PLCg1 ctr inactive | PLCbeta3 conf inactive
CCOC(=O)COc1ccc(S(=O)(=O)N2CCN(c3ccc(OC)cc3)CC2)cc1	PLC-gamma1 inh 9.5 | PLCg1 ctr inactive | PLCbeta3 conf inactive
Cc1nnc(Nc2ccc(F)cc2)c2ccccc12	none
COC(=O)[C@]12C[C@H](CC(=O)N3CCOCC3)C(=O)N(CCC3=CCCCC3)C1=C[C@H](C(C)(C)C)O[C@@H]2C	none (no result: bovine MsrA act)
CCC1CCCCN1CCCNC(=O)c1cn(C)c2ccc(S(=O)(=O)N(C)C3CCCCC3)cc2c1=O (stereo unspecified)	PLC-gamma1 inh 12 | PLCg1 ctr inactive | PLCbeta3 conf inactive
O=c1cc2oc3cc(O)c(O)cc3c(-c3ccccc3[N+](=O)[O-])c-2cc1O	PLC-gamma1 inh 13 | PLCg1 ctr 17 | PLCbeta3 conf inactive
